Results taken from PubChem BioAssay AID1851 (National Center for Advancing Translational Sciences (NCATS), 2009).
“And” between values parts separate entries of the source, which are not always exact repeats. Identical values can stand only once. Out of some 16,000 compounds screened, about 4,000 (25%) were called active. Another 26% or so got no clear call; they are omitted. Calls follow the shape of the dose curve; as a rule, active = well fitted curve in the direction sought with a large enough effect; inconclusive = small, poorly fitted or top-dose-only effect, or effect the other way; inactive = no such curve, though single readings can be large or run the other way. Not all results are given here. Where a structure was tested more than once in an assay, its records may differ in their call.

Molecular target: Cytochrome P450 2C9 (Homo sapiens) (UniProt P11712)
Sequence (P11712 whole entry, looked up): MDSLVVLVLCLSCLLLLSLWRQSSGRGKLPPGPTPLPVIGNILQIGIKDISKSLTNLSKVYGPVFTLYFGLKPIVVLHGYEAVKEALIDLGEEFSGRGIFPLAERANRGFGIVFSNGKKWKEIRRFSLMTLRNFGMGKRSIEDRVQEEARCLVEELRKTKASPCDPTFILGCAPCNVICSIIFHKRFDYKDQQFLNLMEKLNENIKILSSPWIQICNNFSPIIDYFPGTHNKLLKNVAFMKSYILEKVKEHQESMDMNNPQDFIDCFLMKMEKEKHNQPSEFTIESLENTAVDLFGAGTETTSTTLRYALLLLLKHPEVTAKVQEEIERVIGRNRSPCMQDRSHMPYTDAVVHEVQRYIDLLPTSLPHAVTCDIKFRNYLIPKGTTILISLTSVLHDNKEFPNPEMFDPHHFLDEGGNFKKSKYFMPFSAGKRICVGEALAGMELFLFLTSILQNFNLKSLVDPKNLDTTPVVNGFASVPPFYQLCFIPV
Assay: Cytochrome panel assay with activity outcomes
Conditions: recombinant CYP, pro-luciferin dealkylation, luminescence, p450-cyp2c9; series mostly up to 57.1 µM
% is scaled to controls: 0 for no effect and ±100 for the full control effect.

| SMILES | AC50 | activity, negative = inhibition |
| --- | --- | --- |
| COc1ccc(/C=N/NC(=O)CCCOc2ccc(Cl)cc2Cl)cc1[N+](=O)[O-] | 2.24 µM (active) |  |
| Cc1cc(C)c(-c2cc([C@H](C)O/N=C\[C@@H](C)[C@H](OCc3ccccc3)C(C)C)on2)c(C)c1 |  | -7.67% [at 11.4 µM] (inactive) |
| O=C1CC[C@](CCc2nc3ccccc3[nH]2)(c2ccccc2)C(=O)N1 |  | -12.8% [at 11.4 µM] (inactive) |
| COc1ccc(NC(=O)c2ccc(-c3ccc(-c4noc(C)n4)cc3C)cc2)cc1N1CCN(C)CC1 | inactive and 7.94 µM (active) |  |
| FC(F)(F)c1ccccc1-c1cc(NCc2cccs2)ncn1 |  | -6.83% [at 2.29 µM] (inactive) |
| O=S(=O)(N/N=C\c1ccc2c(c1)OCO2)c1ccc(Cl)cc1 | 1.12 µM (active) |  |
| COc1cccc(Nc2ncc3nc(C)c(=O)n(CCC#N)c3n2)c1 | inactive |  |
| CS(=O)(=O)N1CCC[C@@]2(CCN(C(=O)Nc3cccc(F)c3)C2)C1 | inactive |  |
| O=C(O)[C@@H]1[C@@H](C(=O)NCc2ccncc2)[C@@H]2C=C[C@@H]1O2 |  | -12.4% [at 11.4 µM] (inactive) |
| Cc1cccc(CNc2ncnc3ccc(-c4cccnc4)cc23)c1 |  | -11.3% [at 2.29 µM] (inactive) |
| CC(C)C(C(=O)O)N1C(=O)/C(=C/C=C/c2ccco2)SC1=S (stereo unspecified) | 6.31 µM (active) |  |
| CCCC1c2c(ccc3ccccc23)Oc2ccc3ccccc3c21 |  | -4.51% [at 11.4 µM] (inactive) |
| Cc1cnc(CNc2nc(-c3ccccc3Cl)nc3ccccc23)cn1 |  | 7.89% [at 2.29 µM] (inactive) |
| CN1CCN(c2ncncc2-c2ccccc2Cl)CC1 |  | -9.71% [at 2.29 µM] (inactive) |
| CCNc1ncc2nc(-c3ccc(OC)cc3)c(=O)n(-c3ccc(OC)cc3)c2n1 | inactive |  |
| Cn1c(C(=O)Nc2ccccc2)cc2sccc21 | 20 µM (active) |  |
| CC(C)c1ccc(CN(C(=O)C2COc3ccccc3O2)C2CCS(=O)(=O)C2)cc1 (stereo unspecified) | 11.2 µM (active) |  |
| COc1ccccc1NC(=O)COC(=O)c1ccc(S(=O)(=O)NCc2ccco2)cc1 | 0.398 µM (active) |  |
| COc1ccc(CN(CCN(C)C)c2ccccn2)cc1 | inactive |  |
| O=C(O)CNC(=O)[C@@H](CS)Cc1ccccc1 | inactive |  |
| COc1cc2nc(N3CC=[N+](C(=O)c4ccco4)CC3)nc(N)c2cc1OC | inactive |  |
| O=C(Nc1ccc(Nc2ccc3c(c2)C(=O)c2ccccc2C3=O)c2c1C(=O)c1ccccc1C2=O)c1ccccc1 |  | -2.6% [at 11.4 µM] (inactive) |
| N[C@H](C(=O)O)C1[C@H](C(=O)O)[C@H]1C(=O)O (stereo partly specified) | inactive |  |

| SMILES | AC50 | activity, negative = inhibition |
| --- | --- | --- |
| COc1cccc2c1C(=N)c1c(O)c3c(c(O)c1C2=O)C[C@](O)(C(C)=O)C[C@@H]3O[C@H]1C[C@H](N)[C@@H](O)[C@H](C)O1 |  | -16.6% [at 11.4 µM] (inactive) |
| CC(Oc1ccccc1)c1ccnn1S(=O)(=O)c1ccccc1 (stereo unspecified) | 4.47 µM (active) |  |
| COc1ncc2nc(-c3ccc(F)cc3)c(=O)n(Cc3ccc(F)cc3)c2n1 | inactive |  |
| Cc1cc(O)c(/C=N/Nc2cccc(Cl)c2)c(=O)o1 | 3.16 µM (active) |  |
| Cc1noc(C)c1C(=O)N1CCC[C@@]2(CCN(Cc3cc(C(F)(F)F)cc(C(F)(F)F)c3)C2)C1 | inactive |  |
| COc1ccc2c(Cl)c(C(=O)NCCCn3ccnc3)sc2c1Cl | 0.891 µM (active) |  |
| COc1ccc2[nH]cc(CCNc3ncncc3-c3ccccc3CN(C)C)c2c1 |  | 4.66% [at 2.29 µM] (inactive) |
| CN(CCCNC(=O)c1cccn2c(=O)c3ccccc3nc12)Cc1ccccc1 | 17.8 µM (active) |  |
| Cc1noc(C)c1-c1nccc(NCCN2CCOCC2)n1 |  | 3.29% [at 2.29 µM] (inactive) |
| N#Cc1cccc(NC(=O)N2CCC3(CC2)CCN(C(=O)c2cccc(F)c2)CC3)c1 | inactive |  |
| CC(C)(C)NC(=O)Cn1cnc([N+](=O)[O-])n1 | inactive |  |
| CC1=C(CC(=O)O)c2cc(F)ccc2/C1=C\c1ccc(S(C)=O)cc1 (stereo unspecified) | inactive and 12.6 µM (active) |  |
| O=C(Nc1ccc(F)cc1)c1ccc(-n2ccnc2)nc1 | 0.178 µM (active) |  |
| COc1cccc(-c2ccc3ncnc(NCCc4c[nH]c5ccc(OC)cc45)c3c2)c1 | 0.398 µM (active) |  |
| O=c1sc2ccccc2n1CCCOc1ccccc1 | 12.6 µM (active) |  |
| COc1ccc(S(=O)(=O)Nc2ccc(S(=O)(=O)N3CCCCC3)cc2)cc1C | 0.355 µM (active) |  |
| CSc1nncn1/N=C/c1ccc2c(c1)OCO2 | inactive |  |
| CCCCCCCC/C=C\CCCCCCCC(=O)NCCc1ccc(O)c(O)c1 | 1.58 µM (active) |  |
| COc1cccc(C(=O)NCCN2CCN(c3ccc(Cl)cc3)CC2)c1 | inactive |  |
| COc1cccc(-c2cc(NCc3ccccc3OC)ncn2)c1 |  | -9.54% [at 2.29 µM] (inactive) |
| COc1cccc(Cn2c(=O)c(-c3cccs3)nc3cnc(N4CCNCC4)nc32)c1 | 12.6 µM (active) |  |
| CCN1CCN(C(=O)N[C@H](C(=O)N[C@@H]2C(=O)N3C(C(=O)O)=C(CSc4nnnn4C)CS[C@@H]23)c2ccc(O)cc2)C(=O)C1=O |  | -2.86% [at 25.6 µM] (inactive) |
| OCCCN=C1CCCCC1 |  | -11% [at 11.4 µM] (inactive) |

| SMILES | AC50 | activity, negative = inhibition |
| --- | --- | --- |
| O=C(/C=C/c1ccccc1)NC(NC(=S)Nc1ccc(Cl)cc1)C(Cl)(Cl)Cl (stereo unspecified) | 0.562 µM (active) |  |
| COc1cccc(OC)c1OCCNC[C@@H]1COc2ccccc2O1 | inactive |  |
| COCCN(C(=O)c1ccco1)c1nnc(-c2ccc(OC)cc2)s1 | 28.2 µM (active) |  |
| FC(F)(F)c1cc(CN2CCCC3(CCNCC3)C2)cc(C(F)(F)F)c1 | inactive |  |
| COc1ccccc1-c1nc(NCc2cccnc2)c2ccccc2n1 |  | 5.64% [at 2.29 µM] (inactive) |
| CC1CN(C(=O)COc2ncnc3ccccc23)CC(C)O1 (stereo unspecified) | inactive |  |
| CCOCCn1c(CN(Cc2ccccc2)Cc2ccccc2)nc2c1c(=O)[nH]c(=O)n2C | 7.94 µM (active) |  |
| O=C(O)c1ccccc1OP(=O)(O)O | inactive |  |
| COc1ccc(C[C@H](N)C(=O)N[C@@H]2[C@H](O)[C@H](n3cnc4c(N(C)C)ncnc43)O[C@@H]2CO)cc1 | inactive |  |
| O=C(CNc1cccc(Cl)c1)c1ccc(Cl)cc1 | inactive |  |
| Cc1c(C(=O)Nc2cccc(C(F)(F)F)c2)oc2ccc(S(=O)(=O)N3CCOCC3)cc12 | 1.41 µM (active) |  |
| c1cncc(-c2cncnc2-n2ccnc2)c1 |  | 8.83% [at 2.29 µM] (inactive) |
| COc1ccc(N2CCN(C(=N)/C(C(C)=O)=C(\C)O)CC2)cc1 | inactive |  |
| O=C(CCc1nc(-c2ccccc2)c(-c2ccccc2)o1)OCc1ccc(Cl)cc1 | 22.4 µM (active) |  |
| Nc1cc(-c2nn[nH]n2)ccc1F | 12.6 µM (active) |  |
| COc1ccc(C(=O)NC(=S)NCc2ccccc2)cc1 | 15.8 µM (active) |  |
| COC(=O)[C@H]1C[C@@H]1[C@H](NC(=O)OCc1ccccc1)c1ccccc1 | 15.8 µM (active) |  |
| Cc1ccc(C(=O)NCc2ccc(N3CCN(C(=O)OC(C)(C)C)CC3)cc2)cc1 | inactive |  |
| O=C(CSc1nnc(CNc2ccc(F)cc2)o1)N1c2ccccc2Sc2ccccc21 | 4.47 µM (active) |  |
| O=C(CCCCC(=O)Nc1c(I)cc(I)c(C(=O)O)c1I)Nc1c(I)cc(I)c(C(=O)O)c1I | inactive |  |
| CS(=O)(=O)c1cnc2c(-c3ccc(F)cc3)cnn2c1N | inactive |  |
| CCC[C@@H]1O[C@@H]2C[C@@H]3[C@H]4CCC5=CC(=O)C=C[C@@]5(C)[C@H]4[C@H](O)C[C@@]3(C)[C@@]2(C(=O)CO)O1 |  | -19% [at 25.6 µM] (inactive) |
| CN(C)c1ncc2nc(-c3ccc(Cl)cc3)c(=O)n(C[C@H]3CCCO3)c2n1 | inactive |  |

| SMILES | AC50 | activity, negative = inhibition |
| --- | --- | --- |
| CC(=O)Nc1ccc(S(=O)(=O)NC(CC(=O)NCCCN2CCOCC2)C(C)C)cc1 (stereo unspecified) | inactive |  |
| C[C@@H]1CN(CCCn2c3ccccc3c3ccccc32)C[C@H](C)N1 | 12.6 µM (active) |  |
| O=c1cnc2cnc(Oc3ccccc3)nc2n1Cc1ccc(F)cc1 | 15.8 µM (active) |  |
| O=C(O)c1ccc(Oc2nc3ccccc3s2)cc1 |  | -27% [at 11.4 µM] (inactive) |
| Cc1ccccc1NC1=C(C(=O)c2ccccc2)N(C)S(=O)(=O)c2ccccc21 | 3.55 µM (active) |  |
| CC(C)N=C(N)/N=C(\N)Nc1ccc(Cl)cc1 | inactive |  |
| O=S(=O)(c1ccccc1)N1CCC2(CC1)CN(c1ccccn1)C2 | inactive |  |
| COc1ccccc1-c1ccc2ncnc(N3CCN(C)CC3)c2c1 |  | 1.65% [at 2.29 µM] (inactive) |
| OC[C@@H]1O[C@@H](n2cnc3cncnc32)[C@@H](O)[C@H]1O | inactive |  |
| COc1ccc(N2CCN(CCNC(=O)c3c(C)cc(=O)oc3C)CC2)cc1 | inactive |  |
| COC(=O)c1ccc(C2C(Oc3ccccc3)C(=O)N2CCc2ccc(OC)c(OC)c2)cc1 (stereo unspecified) | inactive |  |
| COc1cccc(-c2ccc3ncnc(NCc4cnc(C)cn4)c3c2)c1 |  | -22.3% [at 2.29 µM] (inactive) |
| Cc1nnc(-c2cccc(Br)c2)c2cn(-c3ccccc3Cl)nc12 | 2.82 µM (active) |  |
| Cc1ccnc2nc(C(=O)OCC(=O)Nc3ccc4c(c3)OC(F)(F)O4)nn12 | inactive |  |
| CCCCc1cc2ccccc2c(OCCN(C)C)n1 |  | -4.88% [at 25.6 µM] (inactive) |
| CN(C)CCCO[C@H]1[C@H]([C@H](O)CO)O[C@H]2OC(C)(C)O[C@@H]21 | inactive |  |
| COCCCNC(=O)C(=O)N/N=C/c1ccc(OCC(=O)Nc2cccc(Cl)c2C)c(OC)c1 | inactive |  |
| COCC(=O)N1CCC[C@@]2(CCN(c3ncccn3)C2)C1 | inactive |  |
| Oc1ccccc1-c1nnc(-c2ccc(C(F)(F)F)cc2)o1 | inactive |  |
| CCC(=O)Nc1ccccc1C(=O)OCC(=O)c1ccccc1 | 0.631 µM (active) |  |
| O=C(Cc1cccs1)N/N=C/C(Br)=C/c1ccccc1 | 2.82 µM (active) |  |
| CCOc1ccc(NC(=O)c2ccc(OC)cc2)cc1 | inactive |  |
